Source: PubChem BioAssay (Tox21)
“And” between values parts separate entries of the source, which are not always exact repeats. Identical values can stand only once. Results filed as inconclusive are left out. Where a call stands in place of a potency, no number is given. Some compounds were tested as several samples or in several runs, with calls that do not always agree. The source made the active and inactive calls. Calls follow the shape of the dose curve; as a rule, active = well fitted curve in the direction sought with a large enough effect in the repeat runs; inconclusive = weak or mixed curves; inactive = no such curve, though single readings can be large; an effect the other way counts as inactive or inconclusive.

Key:
[1] = A CellTox Green Cytotoxicity Assay to monitor cytotoxicity in HEK293 cells - 40 hour (AID 1224871); also: nearly all actives have a fitted effect of over 45% in size
Summary of the method: (§1)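 Seeding of HEK293 cells together with cytotoxicity dye preceded a 5 h incubation at 37 C/5% CO2. Test compounds in DMSO were then added and fluorescence monitored across 40 h.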

[2] = qHTS RealTime-Glo MT Cell Viability Assay in HEK293 cells - 16 hour (AID 1224872); also: nearly all actives have a fitted effect of over 50% in size
Summary of the method: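 Quantitative high-throughput screen of the Tox21 10K library in HEK293: cells and RealTime-Glo reagents plated together, compound added at 5 h, luminescence monitored through 40 h at 37 C.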

[3] = qHTS RealTime-Glo MT Cell Viability Assay in HepG2 cells - 8 hour (AID 1224873); also: nearly all actives have a fitted effect of over 55% in size
Summary of the method: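 HepG2 cells (600/well) mixed with RealTime-Glo MT reagent, settled 5 h at 37 C/5% CO2 before compound addition. Nonlytic NanoLuc luminescence from viable-cell prosubstrate reduction read repeatedly during 40 h treatment at 37 C.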

[4] = qHTS RealTime-Glo MT Cell Viability Assay in HEK293 cells - 40 hour (AID 1224874); settings: RealTime-Glo luminescence; max response: stronger effect = lower value; also: nearly all actives have a fitted effect of over 50% in size
Summary of the method: (§2)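 Tox21 screen in HEK293 using RealTime-Glo MT chemistry, with cells and reagent co-dispensed. Luminescence proportional to viable cell number was captured at intervals during 40 h compound exposure at 37 C.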

[5] = A CellTox Green Cytotoxicity Assay to monitor cytotoxicity in HEK293 cells - 24 hour (AID 1224875); also: nearly all actives have a fitted effect of over 45% in size
Summary of the method: as §1

[6] = A CellTox Green Cytotoxicity Assay to monitor cytotoxicity in HepG2 cells - 16 hour (AID 1224876); also: nearly all actives have a fitted effect of over 45% in size
Summary of the method: (§3)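 Nonlytic assay: viable cells exclude the dye, so fluorescence scales with cell death. HepG2 at 600 cells/well, compounds added after 5 h, signal read across 40 h.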

[7] = qHTS RealTime-Glo MT Cell Viability Assay in HepG2 cells - 32 hour (AID 1224877); also: nearly all actives have a fitted effect of over 55% in size
Summary of the method: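 Compound treatment began 5 h after plating HepG2 cells (600/well) with NanoLuc luciferase and prosubstrate. Plates stayed at 37 C for 40 h; luminescence was captured at six time points, 0 h through 40 h.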

[8] = A CellTox Green Cytotoxicity Assay to monitor cytotoxicity in HepG2 cells - 40 hour (AID 1224879); also: nearly all actives have a fitted effect of over 40% in size
Summary of the method: as §3

[9] = qHTS RealTime-Glo MT Cell Viability Assay in HEK293 cells - 0 hour (AID 1224880); also: nearly all actives have a fitted effect of over 45% in size
Summary of the method: as §2

[10] = A CellTox Green Cytotoxicity Assay to monitor cytotoxicity in HepG2 cells - 24 hour (AID 1224878); also: nearly all actives have a fitted effect of over 45% in size
Summary of the method: as §3
Potency is read from the fitted curve at half-maximal effect.

Structure (SMILES)	Potency [1]	Potency [2]	Potency [3]	max response [4]	Potency [5]	Potency [6]	Potency [7]	Potency [8]	Potency [9]	Potency [4]	Potency [10]	cytotoxicity increase [1]	cytotoxicity [10]	cytotoxicity increase [8]
FC(F)(F)C(Cl)Br (stereo not drawn)	inactive	inactive	inactive	-4.81% (inactive) and 5.64% (inactive)	inactive	inactive	inactive	inactive	inactive					
CC(=O)[C@@]1(O)CC[C@H]2[C@@H]3C[C@H](C)C4=CC(=O)C=C[C@]4(C)[C@@]3(F)[C@@H](O)C[C@@]21C	inactive	38.9 µM (active) and inactive	inactive	-3.14% (inactive)	inactive		inactive	inactive	5.49 µM (active) and 3.01 µM (active)	19.5 µM (active)	inactive			
Cc1ccc(S(=O)(=O)O)cc1C	inactive	inactive	inactive	-0.252% (inactive) and 9.18% (inactive)	inactive	inactive	inactive	inactive	inactive		inactive			
Cc1ccc2c(c1)C(=O)OC2=O	inactive	inactive	inactive	5.67% (inactive) and 0.571% (inactive)	inactive	inactive	inactive	inactive	inactive					
CCCCCCCCCCCCCO	inactive	inactive	inactive	3.82% (inactive) and -0.0255% (inactive)	inactive	inactive	inactive		inactive		inactive			
CCOC(=O)C(C)Oc1ccc(Oc2cnc3cc(Cl)ccc3n2)cc1 (stereo not drawn)	inactive and 1.29 µM (active)	20 µM (active) and 20.5 µM (active)	inactive	-24.7% (inactive)	inactive	inactive		inactive	inactive	44.7 µM (active)				
O=[Se](O)O	30.9 µM (active)	inactive	inactive		inactive	inactive		24.6 µM (active)	inactive	17.4 µM (active)		-7.57% [at 15.8 µM] (inactive)	4.65% [at 15.8 µM] (inactive)	15.7% [at 15.8 µM] (inactive)
O=C1OC2(c3ccccc31)c1cc(I)c(O)c(I)c1Oc1c2cc(I)c(O)c1I	11.8 µM (active) [middle of 4 runs]	49.1 µM (active) and inactive	39 µM (active)	-20.2% (inactive)	12 µM (active) [middle of 4 runs]	11.8 µM (active) [middle of 4 runs]		13.3 µM (active) [middle of 4 runs]	5.56 µM (active) [middle of 4 runs]	49.1 µM (active)	13.3 µM (active) [middle of 4 runs]			
C1COCCN1	inactive	inactive	inactive	-0.365% (inactive) and -12.5% (inactive) and 10.6% (inactive)	inactive	inactive	inactive	inactive	inactive		inactive			
O=Cc1ccccc1C=O	inactive	inactive	inactive	0.419% (inactive)	inactive	inactive	inactive	21.9 µM (active) and inactive	inactive		24.5 µM (active) and inactive			
CCCCCCOCCOCCO	inactive	inactive	inactive	4% (inactive) and -0.302% (inactive)	inactive	inactive	inactive	inactive	inactive		inactive			
CC1(C)O[C@@H]2C[C@H]3[C@@H]4C[C@H](F)C5=CC(=O)C=C[C@]5(C)[C@@]4(F)[C@@H](O)C[C@]3(C)[C@]2(C(=O)CO)O1	inactive	inactive	inactive	-29.2% (inactive) and -4.18% (inactive)	inactive	inactive	inactive	inactive			inactive			
c1ccc2cc3ccccc3cc2c1	inactive	inactive	inactive	1.77% (inactive) and 23.2% (inactive)	inactive	inactive	inactive	inactive	inactive		inactive			
O=S1(=O)CCCO1	inactive	inactive	inactive	5.89% (inactive) and 10.2% (inactive)	inactive	inactive	inactive	inactive	inactive		inactive			
CN(C)C	inactive	inactive	inactive	3.08% (inactive) and -9.36% (inactive)	inactive	inactive	inactive	inactive	inactive		inactive			
Nc1cc(Cl)c(N)c(Cl)c1	inactive	inactive	inactive	25.2% (inactive)	inactive	inactive	inactive	inactive	inactive		inactive			
CC(C)(C)c1cccc(C(C)(C)C)c1O	47.9 µM (active) and inactive	38 µM (active) and inactive	inactive	1.57% (inactive)		inactive		inactive	inactive	21.4 µM (active)	inactive			
[O-]/[N+](=N\O)c1ccccc1	inactive	inactive	inactive	2.42% (inactive) and -11.8% (inactive)	inactive	inactive	inactive	inactive	inactive		inactive			

Structure (SMILES)	Potency [1]	Potency [2]	Potency [3]	max response [4]	Potency [5]	Potency [6]	Potency [7]	Potency [8]	Potency [9]	Potency [4]	Potency [10]	cytotoxicity increase [1]	cytotoxicity [10]	cytotoxicity increase [8]
CCCN1C=CN(C)C1	inactive	inactive	inactive	-1.14% (inactive) and -1.07% (inactive)	inactive	inactive	inactive	inactive	inactive		inactive			
[Na+]	inactive	inactive	inactive	3.11% (inactive) and 3.69% (inactive)	inactive	inactive	inactive and 49 µM (active)	inactive	inactive					
C=CN1CCCC1=O	inactive	inactive	inactive	0.332% (inactive) and -7.88% (inactive)	inactive	inactive	inactive	inactive	inactive		inactive			
CC1(C)OC(=O)NC1=O	inactive	inactive	inactive	-4.09% (inactive) and 7.44% (inactive)	inactive	inactive	inactive	inactive	inactive		inactive			
Cc1ccc([N+](=O)[O-])c(C)c1	24.6 µM (active) and inactive	38.9 µM (active) and inactive	inactive	-10.8% (inactive)	inactive	inactive		17.4 µM (active) and inactive	inactive	38.9 µM (active)	inactive			
NC[C@H](O)c1ccc(O)c(O)c1	inactive	inactive	inactive	-0.0212% (inactive) and 2.99% (inactive)	inactive	inactive	inactive	inactive	inactive					
c1ccc2c(c1)ccc1cc3c(ccc4ccccc43)cc12	inactive	inactive	inactive	16% (inactive) and 7.61% (inactive)	inactive	inactive	inactive	4.32 µM (active) and 1.22 µM (active)	inactive		inactive			
O=C(O)c1ccc(O)cc1	inactive	inactive	inactive	-0.345% (inactive) and 9.29% (inactive)	inactive	inactive	inactive	inactive	inactive		inactive			
CCCCCCC(C)O (stereo not drawn)	inactive	inactive	inactive	1.85% (inactive) and 4.03% (inactive)	inactive	inactive	inactive	inactive	inactive					
CCCOCCO	inactive	inactive	inactive	2.92% (inactive) and 1.86% (inactive)	inactive	inactive	inactive	inactive	inactive					
OC[C@@H](O)[C@@H](O[C@@H]1O[C@H](CO)[C@H](O)[C@H](O)[C@H]1O)[C@H](O)[C@@H](O)CO	inactive	inactive	inactive	5.89% (inactive) and 2.02% (inactive)	inactive	inactive	inactive	inactive	inactive		inactive			
CN(C)/N=N/c1nc[nH]c1C(N)=O	inactive	inactive	inactive	-18.2% (inactive) and -3.15% (inactive)	inactive	inactive	inactive	inactive	inactive		inactive			
IC(I)I	inactive	inactive	inactive	7.94% (inactive) and 2.04% (inactive)	inactive	inactive	24.5 µM (active) and 17.4 µM (active)	inactive	inactive					
O=C(O)c1cc(=O)[nH]c(=O)[nH]1	inactive	inactive	inactive	10.8% (inactive) and 0.747% (inactive)	inactive	inactive	inactive	inactive	inactive		inactive			
C/C=C/C(=O)N(CC)c1ccccc1C	inactive	inactive	inactive	1.07% (inactive) and 4.13% (inactive)	inactive	inactive	inactive	inactive	inactive		inactive			
O=C(O)CCCC(=O)O	inactive	inactive	inactive	-2.98% (inactive) and 4.62% (inactive)	inactive	inactive	inactive	inactive	inactive					
COC(=O)CC(=O)OC	inactive	inactive	inactive	2.65% (inactive) and 1% (inactive)	inactive	inactive	inactive	inactive	inactive					
CC(=O)Nc1ccc2c(c1)Cc1cc(NC(C)=O)ccc1-2	inactive	inactive	inactive	1.79% (inactive) and 3.64% (inactive)	inactive	inactive	inactive	inactive	inactive		inactive			
